Reference: PubChem BioAssay AID1159580 (chemical genetic matrix, 2015)
Out of some 5,500 compounds screened, about 2,000 (36%) were called active. Roughly 18% stayed inconclusive and do not appear here. Cut-off read from the data, not from the text of the source: active = normalized growth mostly below about 0.91 (no sharp cut-off); inconclusive = no clear call, values can overlap the other calls; inactive = mostly above about 0.92. The list shows a part of the results.

Assay: chemical genetic growth profiling, strain panel (AID 1159580);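 note: tested at 20 µM; growth read once vehicle control cultures reached saturation at 30 °C; 1 = growth at the plate median or of vehicle wells; lower values mean less growth of the strain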
Details: growth OD

Measured: normalized growth

CC(=O)O[C@H]1CC[C@]2(C)C3CC[C@@]4(C)C(CC5O[C@@]6(CCC(C)CO6)[C@@H](C)C54)C3CC[C@H]2C1 (stereo partly drawn)
inactive: S. cerevisiae deletion strains, locus YAL013W, strain DEP1, stronger effect = lower value 0.995 | S. cerevisiae deletion strains, locus YBR021W, strain FUR4, stronger effect = lower value 1 | S. cerevisiae deletion strains, locus YBR229C, strain ROT2, stronger effect = lower value 0.986 | S. cerevisiae deletion strains, locus YCL029C, strain bik1, stronger effect = lower value 0.98 | S. cerevisiae deletion strains, locus YDL035C, strain GPR1, stronger effect = lower value 1.02 | S. cerevisiae deletion strains, locus YDL074C, strain BRE1, stronger effect = lower value 1.01 | S. cerevisiae deletion strains, locus YDL101C, strain DUN1, stronger effect = lower value 0.98 | S. cerevisiae deletion strains, locus YDL134C, strain PPH21, stronger effect = lower value 0.988 | S. cerevisiae deletion strains, locus YDL185W, strain tfp1, stronger effect = lower value 0.972 | S. cerevisiae deletion strains, locus YDL192W, strain arf1, stronger effect = lower value 0.987 | S. cerevisiae deletion strains, locus YDR101C, strain arx1, stronger effect = lower value 0.983 | S. cerevisiae deletion strains, locus YDR150W, strain NUM1, stronger effect = lower value 1 | S. cerevisiae deletion strains, locus YDR162C, strain NBP2, stronger effect = lower value 1.02 | S. cerevisiae deletion strains, locus YDR318W, strain mcm21, stronger effect = lower value 0.975 | S. cerevisiae deletion strains, locus YDR388W, stronger effect = lower value 0.973 | S. cerevisiae deletion strains, locus YDR502C, strain sam2, stronger effect = lower value 0.974 | S. cerevisiae deletion strains, locus YEL061C, strain CIN8, stronger effect = lower value 0.997 | S. cerevisiae deletion strains, locus YER110C, stronger effect = lower value 0.976 | S. cerevisiae deletion strains, locus YER155C, strain BEM2, stronger effect = lower value 0.984 | S. cerevisiae deletion strains, locus YER167W, strain BCK2, stronger effect = lower value 0.995 | S. cerevisiae deletion strains, locus YGL078C, strain dbp3, stronger effect = lower value 0.971 | S. cerevisiae deletion strains, locus YGL086W, strain mad1, stronger effect = lower value 0.988 | S. cerevisiae deletion strains, locus YGL248W, strain PDE1, stronger effect = lower value 0.984 | S. cerevisiae deletion strains, locus YGR135W, strain pre9, stronger effect = lower value 0.948 | S. cerevisiae deletion strains, locus YGR252W, strain gcn5, stronger effect = lower value 0.92 | S. cerevisiae deletion strains, locus YHR030C, strain SLT2, stronger effect = lower value 0.978 | S. cerevisiae deletion strains, locus YHR079C, strain IRE1 (second series), stronger effect = lower value 0.977 | S. cerevisiae deletion strains, locus YHR094C, strain hxt1, stronger effect = lower value 0.969 | S. cerevisiae deletion strains, locus YHR129C, strain ARP1, stronger effect = lower value 0.991 | S. cerevisiae deletion strains, locus YHR200W, strain rpn10, stronger effect = lower value 0.973 | S. cerevisiae deletion strains, locus YIL066C, strain RNR3, stronger effect = lower value 0.993 | S. cerevisiae deletion strains, locus YIL073C, strain SPO22, stronger effect = lower value 0.985 | S. cerevisiae deletion strains, locus YIL125W, strain kgd1, stronger effect = lower value 0.982 | S. cerevisiae deletion strains, locus YIR030C, strain dcg1, stronger effect = lower value 0.975 | S. cerevisiae deletion strains, locus YJL095W, strain BCK1, stronger effect = lower value 0.977 | S. cerevisiae deletion strains, locus YJL134W, strain LCB3, stronger effect = lower value 0.987 | S. cerevisiae deletion strains, locus YJL168C, strain set2, stronger effect = lower value 0.979 | S. cerevisiae deletion strains, locus YJL187C, strain SWE1 (second series), stronger effect = lower value 0.977 | S. cerevisiae deletion strains, locus YJR043C, strain POL32, stronger effect = lower value 1.02 | S. cerevisiae deletion strains, locus YJR075W, strain HOC1, stronger effect = lower value 0.983 | S. cerevisiae deletion strains, locus YKL009W, strain mrt4, stronger effect = lower value 1.04 | S. cerevisiae deletion strains, locus YKL068W, stronger effect = lower value 0.979 | S. cerevisiae deletion strains, locus YKL085W, strain MDH1 (second series), stronger effect = lower value 1.01 | S. cerevisiae deletion strains, locus YKL085W, strain MDH1, stronger effect = lower value 1.01 | S. cerevisiae deletion strains, locus YKL190W, strain CNB1, stronger effect = lower value 0.999 | S. cerevisiae deletion strains, locus YKR001C, strain vps1, stronger effect = lower value 0.971 | S. cerevisiae deletion strains, locus YLR039C, strain RIC1, stronger effect = lower value 1.07 | S. cerevisiae deletion strains, locus YLR058C, strain SHM2, stronger effect = lower value 0.989 | S. cerevisiae deletion strains, locus YLR102C, strain apc9, stronger effect = lower value 0.979 | S. cerevisiae deletion strains, locus YLR268W, strain sec22, stronger effect = lower value 0.987 | S. cerevisiae deletion strains, locus YLR330W, strain CHS5, stronger effect = lower value 0.986 | S. cerevisiae deletion strains, locus YLR371W, strain rom2, stronger effect = lower value 0.991 | S. cerevisiae deletion strains, locus YLR418C, strain cdc73, stronger effect = lower value 0.976 | S. cerevisiae deletion strains, locus YML016C, strain PPZ1, stronger effect = lower value 0.989 | S. cerevisiae deletion strains, locus YML032C, strain rad52, stronger effect = lower value 0.977 | S. cerevisiae deletion strains, locus YML124C, strain tub3, stronger effect = lower value 0.994 | S. cerevisiae deletion strains, locus YMR078C, strain ctf18, stronger effect = lower value 0.969 | S. cerevisiae deletion strains, locus YMR223W, strain ubp8, stronger effect = lower value 0.969 | S. cerevisiae deletion strains, locus YMR263W, strain SAP30, stronger effect = lower value 0.991 | S. cerevisiae deletion strains, locus YMR307W, strain GAS1, stronger effect = lower value 1.09 | S. cerevisiae deletion strains, locus YNL067W, strain RPL9B, stronger effect = lower value 0.983 | S. cerevisiae deletion strains, locus YNL153C, strain GIM3, stronger effect = lower value 0.977 | S. cerevisiae deletion strains, locus YNL233W, strain BNI4, stronger effect = lower value 1.01 | S. cerevisiae deletion strains, locus YNL250W, strain rad50, stronger effect = lower value 0.965 | S. cerevisiae deletion strains, locus YNL271C, strain bni1, stronger effect = lower value 0.982 | S. cerevisiae deletion strains, locus YNL298W, strain CLA4, stronger effect = lower value 0.971 | S. cerevisiae deletion strains, locus YNL307C, strain MCK1, stronger effect = lower value 0.982 | S. cerevisiae deletion strains, locus YNR052C, strain pop2, stronger effect = lower value 0.953 | S. cerevisiae deletion strains, locus YOL006C, strain TOP1, stronger effect = lower value 1.06 | S. cerevisiae deletion strains, locus YOL012C, strain htz1 1.12 | S. cerevisiae deletion strains, locus YOL147C, strain pex11, stronger effect = lower value 0.98 | S. cerevisiae deletion strains, locus YOR061W, strain CKA2, stronger effect = lower value 1 | S. cerevisiae deletion strains, locus YOR069W, strain VPS5, stronger effect = lower value 0.98 | S. cerevisiae deletion strains, locus YOR136W, strain idh2, stronger effect = lower value 0.968 | S. cerevisiae deletion strains, locus YOR144C, strain elg1, stronger effect = lower value 0.972 | S. cerevisiae deletion strains, locus YOR184W, strain ser1, stronger effect = lower value 1.02 | S. cerevisiae deletion strains, locus YOR316C, strain cot1, stronger effect = lower value 0.977 | S. cerevisiae deletion strains, locus YPR119W, strain clb2, stronger effect = lower value 0.968 | S. cerevisiae deletion strains, locus YPR141C, strain kar3, stronger effect = lower value 0.974 | S. cerevisiae deletion strains, locus YPR163C, strain tif3, stronger effect = lower value 0.977 | S. cerevisiae deletion strains, locus YPR167C, strain met16, stronger effect = lower value 0.979 | S. cerevisiae deletion strains, strain wtn01, stronger effect = lower value 1 | S. cerevisiae strains, strain wild type, stronger effect = lower value 1.02
